Our source for the Potency and max response values is PubChem BioAssay (Tox21).

SMILES strings stand for the structures. Records with an inconclusive call do not appear. Some compounds were tested as several samples or in several runs, with calls that do not always agree. Activity calls are given as the source filed them. The call rests on the fitted dose curve; in most records, active means well fitted curve in the direction sought with a large enough effect in the repeat runs; inconclusive means weak or mixed curves; inactive means no such curve, though single readings can be large; an effect the other way counts as inactive or inconclusive.

The nature of assay [1]: A CellTox Green Cytotoxicity Assay to monitor cytotoxicity in HEK293 cells - 40 hour (AID 1224871). Further: nearly all actives have a fitted effect of over 45% in size. In a few lines: (§1)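 Read-out: fluorescence of a cell-impermeant cyanine dye staining DNA of dead cells, proportional to cytotoxicity. HEK293, 600 cells/well with reagent, compound (23 nL DMSO) added after 5 h; reads at 0, 8, 16, 24, 32, 40 h.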
Assay [2] in a line: qHTS RealTime-Glo MT Cell Viability Assay in HEK293 cells - 16 hour (AID 1224872). Further: nearly all actives have a fitted effect of over 50% in size. Further: potency means the concentration at half of the fitted maximal effect. The method in brief: (§2)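 Assay medium contained NanoLuc luciferase plus cell-permeant prosubstrate, added with HEK293 cells at 600 cells/well. After 5 h at 37 C/5% CO2 compounds were added; plates stayed at 37 C for 40 h with serial luminescence reads.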
Assay [3] is described as follows: qHTS RealTime-Glo MT Cell Viability Assay in HepG2 cells - 8 hour (AID 1224873). Further: nearly all actives have a fitted effect of over 55% in size. The method in brief:
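Real-time viability: cells seeded at 600 per well together with NanoLuc and cell-permeant prosubstrate, compounds added after 5 h incubation. Luminescence tracked at 0, 8, 16, 24, 32 and 40 h of exposure.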

A short description of assay [4]: qHTS RealTime-Glo MT Cell Viability Assay in HEK293 cells - 40 hour (AID 1224874). Further: nearly all actives have a fitted effect of over 50% in size. Further: potency means the concentration at half of the fitted maximal effect. The note with it: RealTime-Glo luminescence; max response: active compounds read low. The method in brief: (§3)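 Luminescence readout at each listed time point; HEK293, 600 cells/well, RealTime-Glo MT reagent added with cells; compounds pinned (23 nL in DMSO) after 5 h at 37 C; continuous culture at 37 C.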
A general note: Quantitative high-throughput screening tests each substance at several concentrations.

The nature of assay [5]: A CellTox Green Cytotoxicity Assay to monitor cytotoxicity in HEK293 cells - 24 hour (AID 1224875). Further: series mostly up to about 77 µM; nearly all actives have a fitted effect of over 45% in size. In a few lines:
as §1

The nature of assay [6]: A CellTox Green Cytotoxicity Assay to monitor cytotoxicity in HepG2 cells - 16 hour (AID 1224876). Further: nearly all actives have a fitted effect of over 45% in size. In a few lines:
(§4)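 HepG2, 600 cells/well premixed w/ CellTox Green; 5 h settle, 37 C/5% CO2; pintool cpd add (DMSO); 37 C, 40 h; fluorescence read at 0, 8, 16, 24, 32, 40 h.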

A short description of assay [7]: qHTS RealTime-Glo MT Cell Viability Assay in HepG2 cells - 32 hour (AID 1224877). Further: nearly all actives have a fitted effect of over 55% in size. The method in brief:
(§5)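 qHTS, HepG2, 600 cells/well, RealTime-Glo (NanoLuc + prosubstrate) added with cells; 5 h preincubation; DMSO compound addition; 37 C; luminescence at 0/8/16/24/32/40 h.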

Assay [8] can be described thus: A CellTox Green Cytotoxicity Assay to monitor cytotoxicity in HepG2 cells - 24 hour (AID 1224878). Further: nearly all actives have a fitted effect of over 45% in size. In a few lines:
as §4

Assay [9] in a line: A CellTox Green Cytotoxicity Assay to monitor cytotoxicity in HepG2 cells - 40 hour (AID 1224879). Further: nearly all actives have a fitted effect of over 40% in size. In a few lines: as §4
Assay [10] can be described thus: qHTS RealTime-Glo MT Cell Viability Assay in HEK293 cells - 0 hour (AID 1224880). In a few lines:
as §3

Assay [11] in a line: A CellTox Green Cytotoxicity Assay to monitor cytotoxicity in HEK293 cells - 32 hour (AID 1224881). Further: nearly all actives have a fitted effect of over 40% in size. The method in brief:
as §1

Assay [12] in a line: A CellTox Green Cytotoxicity Assay to monitor cytotoxicity in HepG2 cells - 0 hour (AID 1224882). Further: nearly all actives have a fitted effect of over 35% in size. The method in brief:
as §4

A short description of assay [13]: A CellTox Green Cytotoxicity Assay to monitor cytotoxicity in HepG2 cells - 32 hour (AID 1224883). Further: nearly all actives have a fitted effect of over 50% in size. In a few lines:
as §4

Assay [14] is described as follows: A CellTox Green Cytotoxicity Assay to monitor cytotoxicity in HEK293 cells - 8 hour (AID 1224884). Further: nearly all actives have a fitted effect of over 35% in size. The method in brief: as §1
Assay [15] is described as follows: qHTS RealTime-Glo MT Cell Viability Assay in HepG2 cells - 16 hour (AID 1224885). Further: nearly all actives have a fitted effect of over 50% in size. The method in brief: as §5
Assay [16] in a line: qHTS RealTime-Glo MT Cell Viability Assay in HEK293 cells - 24 hour (AID 1224886). Further: nearly all actives have a fitted effect of over 50% in size. Further: potency means the concentration at half of the fitted maximal effect. The method in brief:
as §2

Assay [17] can be described thus: qHTS RealTime-Glo MT Cell Viability Assay in HEK293 cells - 8 hour (AID 1224887). Further: nearly all actives have a fitted effect of over 50% in size. Further: potency means the concentration at half of the fitted maximal effect. In a few lines:
as §3

Assay [18] is described as follows: A CellTox Green Cytotoxicity Assay to monitor cytotoxicity in HEK293 cells - 16 hour (AID 1224888). Further: nearly all actives have a fitted effect of over 35% in size. The method in brief: as §1
Assay [19] in a line: qHTS RealTime-Glo MT Cell Viability Assay in HepG2 cells - 0 hour (AID 1224889). Further: nearly all actives have a fitted effect of over 50% in size. The method in brief:
as §5

Assay [20] is described as follows: A CellTox Green Cytotoxicity Assay to monitor cytotoxicity in HepG2 cells - 8 hour (AID 1224890). Further: nearly all actives have a fitted effect of over 45% in size. The method in brief:
as §4
On the % scale 0 is the no-effect control and ±100 the full control effect.

Regarding `CC(C)CBr`, the Potency result in assay [1], in assay [2], in [3], in assay [5], in [6] and in [7] was “inactive” each time. Moreover, the Potency entry in assay [8], in assay [9], in [10], in assay [11], in [12] and in [13] was “inactive” each time. The Potency result in [14], in assay [15], in assay [16], in [17], in assay [18] and in assay [19] was “inactive” in each case. The Potency result in assay [20] was “inactive”. Also, the max response in [4] is 0.766% (inactive).
`N#Cc1ccc(O)cc1`: the Potency result in assay [1], in assay [2], in assay [3], in assay [5], in assay [6] and in [7] was “inactive” each time. Besides, the Potency result in [8], in assay [9], in assay [10], in assay [11], in assay [12] and in assay [13] was “inactive” each time. Also, the Potency result in assay [14], in assay [15], in assay [16], in assay [17], in assay [18] and in assay [19] was “inactive” in each case. In addition, in assay [20], the Potency entry is “inactive”. Also, in assay [4], the max response is -7.33% (inactive).
Take `BrCBr`: the Potency result in [1], in [2], in assay [3], in assay [5], in assay [6] and in assay [7] was “inactive” in each case. Moreover, the Potency result in assay [8], in assay [9], in [10], in assay [11], in [12] and in assay [13] was “inactive” each time. The Potency result in assay [14], in [15], in [16], in assay [18], in [19] and in assay [20] was “inactive” throughout. In assay [4], the max response is 10.5% (inactive).
Consider `COc1ccc(N)cc1N`, for which the Potency entry in assay [1], in [3], in assay [5], in [6], in assay [7] and in assay [8] was “inactive” in each case. In addition, the Potency result in assay [9], in assay [10], in [11], in assay [12], in assay [14] and in assay [15] was “inactive” each time. Besides, the Potency result in assay [18], in assay [19] and in assay [20] was “inactive” in each case. For the same compound, the Potency in assay [2] was 35.8 µM (active); in [4], 50.5 µM (active); in assay [16] it was 40.1 µM (active); in [17] it was 25.3 µM (active). The max response in [4] is -27.7% (inactive).
As to `BrC(Br)Br`, the Potency result in [1], in [2], in assay [3], in assay [5], in assay [6] and in [7] was “inactive” in each case. For the same compound, the Potency result in assay [8], in assay [9], in assay [10], in assay [11], in assay [12] and in [13] was “inactive” each time. The Potency entry in assay [14], in [15], in [16], in [17], in [18] and in assay [19] was “inactive” in each case. Also, the Potency result in assay [20] was “inactive”. In addition, the max response in assay [4] was 17.3% (inactive).
For the compound `CCOC(=O)OC1=C(c2cc(C)ccc2C)C(=O)NC12CCC(OC)CC2` (stereo not drawn), the Potency result in [1], in assay [2], in assay [3], in assay [5], in assay [6] and in assay [7] was “inactive” throughout. Moreover, the Potency entry in assay [8], in assay [9], in assay [10], in assay [11], in [12] and in [13] was “inactive” each time. For the same compound, the Potency entry in assay [14], in assay [15], in assay [16], in assay [17], in assay [18] and in assay [19] was “inactive” each time. The Potency entry in [20] is “inactive”. For the same compound, the max response in [4] was -0.185% (inactive).
In the case of `CCc1ccccc1C`, the Potency result in assay [1], in assay [2], in assay [3], in [5], in assay [6] and in assay [7] was “inactive” in each case. For the same compound, the Potency result in assay [8], in assay [9], in assay [10], in [11], in [12] and in assay [13] was “inactive” in each case. In addition, the Potency entry in assay [14], in assay [15], in assay [16], in assay [17], in [18] and in assay [19] was “inactive” each time. The Potency entry in assay [20] is “inactive”. Also, the max response in assay [4] is 0.859% (inactive).
`COc1ccc([N+](=O)[O-])cc1O`: the Potency result in assay [1], in [2], in assay [3], in assay [5], in assay [6] and in assay [7] was “inactive” each time. Also, the Potency result in assay [8], in assay [9], in [10], in assay [11], in assay [12] and in assay [13] was “inactive” throughout. For the same compound, the Potency entry in assay [15], in [16], in assay [17], in assay [18], in [19] and in [20] was “inactive” each time. The max response in assay [4] is 1.5% (inactive).
For `N#CNC#N`, the Potency entry in [1], in [2], in assay [3], in assay [5], in [6] and in [7] was “inactive” throughout. The Potency result in assay [8], in [9], in assay [10], in assay [11], in [12] and in assay [13] was “inactive” each time. In addition, the Potency entry in assay [14], in [15], in assay [16], in assay [17], in [18] and in assay [19] was “inactive” in each case. Besides, the Potency entry in [20] was “inactive”. In assay [4], the max response is 1.5% (inactive).
Take `C=CCOC(N)=O`: the Potency result in [1], in assay [2], in assay [3], in assay [5], in assay [6] and in assay [7] was “inactive” throughout. Further, the Potency entry in assay [8], in assay [9], in assay [10], in assay [11], in assay [12] and in [13] was “inactive” throughout. In addition, the Potency result in [14], in assay [15], in assay [16], in assay [17], in [18] and in [19] was “inactive” throughout. In addition, the Potency entry in assay [20] is “inactive”. For the same compound, the max response in assay [4] was 0.832% (inactive).
Take `CCC(C)c1cc(C(C)(C)C)cc(-n2nc3ccccc3n2)c1O` (stereo not drawn): the Potency result in [1], in assay [2], in assay [3], in assay [5], in assay [6] and in [7] was “inactive” each time. Further, the Potency entry in [8], in assay [9], in [10], in assay [11], in assay [12] and in assay [13] was “inactive” each time. Further, the Potency result in assay [14], in assay [15], in assay [16], in assay [17], in assay [18] and in assay [19] was “inactive” in each case. In addition, in [20], the Potency result is “inactive”. Further, in assay [4], the max response is 9.2% (inactive).
Take `N#CCCO`: the Potency entry in assay [1], in assay [2], in assay [3], in assay [5], in [6] and in [7] was “inactive” in each case. Moreover, the Potency entry in assay [8], in assay [9], in assay [10], in assay [11], in assay [12] and in assay [13] was “inactive” in each case. For the same compound, the Potency result in assay [14], in assay [15], in [16], in assay [17], in [18] and in assay [19] was “inactive” in each case. Also, in [20], the Potency result was “inactive”. Moreover, in assay [4], the max response is 5.8% (inactive).
